Our source for the Inhibition values is ChEMBL document CHEMBL4513141, “CO-ADD screening of NIH (USA) - Clinical Collection” (2021).

One assay relates to Klebsiella pneumoniae. As to conditions: Concentration 20 uM; ASSAY_TEST Inhibition of Bacterial Growth; detection method Absorption (OD600); MEDIA CAMHB; plate type 384well; NBS; CORNING #3640; time 18 hr.
The subject of the next assay is Candida albicans. As to conditions: 20 µM.
The subject of a further assay is Cryptococcus neoformans. As to conditions: Concentration 20 uM; ASSAY_TEST Inhibition of Fungal Growth; detection method Resazurin; Absorption (OD600-OD570); plate type 384well; NBS; CORNING #3640. For orientation: Resazurin is reduced to fluorescent resorufin, in cell work by metabolically active cells.

One may read the Inhibition as the drop in the measured response relative to a control, in per cent.

Potency and affinity values are given separately.

Consider `Cc1ccnc2c1NC(=O)c1cccnc1N2C1CC1` [NEVIRAPINE], for which the Inhibition is 10.08% in the assay with Klebsiella pneumoniae, 2.39% with Candida albicans and -2.57% in the assay on Cryptococcus neoformans.

As for `Nc1nc(F)nc2c1ncn2[C@@H]1O[C@H](CO)[C@@H](O)[C@@H]1O` [FLUDARABINE], the Inhibition is 6.42% in the assay on Klebsiella pneumoniae, 0.49% in the assay with Candida albicans and -5.72% in the assay on Cryptococcus neoformans.

In the case of `c1ccc2c3c([nH]c2c1)CNCC3` [TRYPTOLINE], the values for the Inhibition with Klebsiella pneumoniae, in the assay with Candida albicans and with Cryptococcus neoformans were 13.54%, 3.92% and -5.61%, respectively.

Turning to `CC(C)[C@]12O[C@H]1[C@@H]1O[C@]13[C@]1(O[C@H]1C[C@H]1C4=C(CC[C@@]13C)C(=O)OC4)[C@@H]2O` [TRIPTOLIDE], the Inhibition was 7.24% in the assay with Klebsiella pneumoniae, 1.65% in the assay with Candida albicans and -8.43% with Cryptococcus neoformans.

`CN1CCN(C2=Nc3cc(Cl)ccc3Nc3ccccc32)CC1` [CLOZAPINE]: the values for the Inhibition in the assay with Klebsiella pneumoniae, in the assay with Candida albicans and in the assay with Cryptococcus neoformans were 8.37%, 0.59% and -5.79%, respectively.

`C#CCN(C)[C@H](C)Cc1ccccc1.Cl` [SELEGILINE HYDROCHLORIDE]: the Inhibition in the assay on Klebsiella pneumoniae came out at 8.65%; with Candida albicans, 4.68%; in the assay with Cryptococcus neoformans it was 1.77%.

As for `CNCCC(Oc1ccc(C(F)(F)F)cc1)c1ccccc1.Cl` (stereo unspecified) [FLUOXETINE HYDROCHLORIDE], the Inhibition in the assay on Klebsiella pneumoniae is 3.44%; in the assay with Candida albicans, 1.79%; in the assay on Cryptococcus neoformans it was -8.4%.

For the compound `COc1cc([C@@H]2c3cc4c(cc3[C@H](O)[C@H]3COC(=O)[C@H]23)OCO4)cc(OC)c1OC` [PODOFILOX], the values for the Inhibition in the assay with Klebsiella pneumoniae, in the assay on Candida albicans and in the assay on Cryptococcus neoformans were 15.68%, 0.66% and -1.83%, respectively.

Consider `CNCC(O)c1ccc(O)cc1` (stereo unspecified) [OXEDRINE], for which the Inhibition is -0.12% in the assay on Klebsiella pneumoniae, 5.72% with Candida albicans and 1.4% in the assay with Cryptococcus neoformans.

Regarding `Cc1ncc2n1-c1ccc(Cl)cc1C(c1ccccc1F)=NC2.Cl` [MIDAZOLAM HYDROCHLORIDE], the Inhibition in the assay with Klebsiella pneumoniae was 2.84%; in the assay on Candida albicans it was 3.62%; in the assay with Cryptococcus neoformans, -0.63%.

Regarding `CNS(=O)(=O)Cc1ccc2[nH]cc(CCN(C)C)c2c1.O=C(O)CCC(=O)O` [SUMATRIPTAN SUCCINATE], the Inhibition in the assay with Klebsiella pneumoniae is 9.24%; in the assay with Candida albicans, 4.97%; in the assay on Cryptococcus neoformans, -9.65%.

Take `CN/C(=N\CCSCc1nc[nH]c1C)NC#N` [CIMETIDINE]: the Inhibition in the assay with Klebsiella pneumoniae worked out at 3.14%; in the assay on Candida albicans, 3.16%; with Cryptococcus neoformans it was 2.1%.

As to `c1cncc([C@@H]2CCCN2)c1` [NORNICOTINE], the Inhibition was 9.44% in the assay on Klebsiella pneumoniae, 3.55% in the assay on Candida albicans and -7.65% in the assay on Cryptococcus neoformans.

Consider `O=C1CN=C(c2ccccc2)c2cc([N+](=O)[O-])ccc2N1` [NITRAZEPAM], for which the Inhibition in the assay with Klebsiella pneumoniae was 13.18%; in the assay on Candida albicans it was 3.29%; with Cryptococcus neoformans, 1.38%.

As for `CCCC(C)(COC(N)=O)COC(=O)NC(C)C` (stereo unspecified) [CARISOPRODOL], the Inhibition was 4.45% with Klebsiella pneumoniae, 4.69% in the assay on Candida albicans and 4.79% with Cryptococcus neoformans.

For the compound `C=C1C[C@@H]2[C@H](CC[C@]3(C)C(=O)CC[C@@H]23)[C@@]2(C)C=CC(=O)C=C12` [EXEMESTANE], the Inhibition in the assay with Klebsiella pneumoniae was 6.02%; in the assay with Candida albicans, 5.81%; in the assay with Cryptococcus neoformans, -8.06%.

In the case of `O=C(O)C(Cl)Cl` [DICHLOROACETIC ACID], the Inhibition was 10.68% with Klebsiella pneumoniae, 2.59% in the assay on Candida albicans and -3.9% in the assay on Cryptococcus neoformans.

As for `CCOC(=O)C1=C(COCCN)NC(C)=C(C(=O)OC)C1c1ccccc1Cl` (stereo unspecified) [AMLODIPINE], the values for the Inhibition with Klebsiella pneumoniae, in the assay with Candida albicans and with Cryptococcus neoformans were 0.34%, 4.94% and -10.38%, respectively.

Turning to `NC(=O)OCCCc1ccccc1` [PHENPROBAMATE], the Inhibition was 12.49% with Klebsiella pneumoniae, 3.16% with Candida albicans and -1.72% in the assay with Cryptococcus neoformans.

For `CS(=O)(=O)Nc1ccc(Cc2noc(-c3ccc4[nH]cc(CCN)c4c3)n2)cc1.O.O`, the results for the Inhibition in the assay with Klebsiella pneumoniae, in the assay on Candida albicans and in the assay with Cryptococcus neoformans were 11.61%, 2.75% and -39.59%, respectively.

Turning to `CC(C)(C)NCC(O)c1cc(O)cc(O)c1.O=S(=O)(O)O` (stereo unspecified), the Inhibition was 12.1% in the assay on Klebsiella pneumoniae, 2.97% with Candida albicans and -9.43% with Cryptococcus neoformans.

In the case of `C[C@]12CCC(=O)C[C@@H]1CC[C@@H]1[C@@H]2CC[C@@]2(C)[C@H]1CC[C@]2(C)O` [MESTANOLONE], the Inhibition turned out to be 3.85% in the assay on Klebsiella pneumoniae, 11.7% in the assay on Candida albicans and 4.57% in the assay with Cryptococcus neoformans.

With `CC(=O)[C@H]1CC[C@H]2[C@@H]3CCC4=CC(=O)CC[C@]4(C)[C@H]3CC[C@]12C` [PROGESTERONE], the Inhibition was 23.48% in the assay with Klebsiella pneumoniae, 11.4% with Candida albicans and -1.48% in the assay on Cryptococcus neoformans.

As to `CN1CCN(C(=O)O[C@H]2c3nccnc3C(=O)N2c2ccc(Cl)cn2)CC1` [ESZOPICLONE], the Inhibition in the assay on Klebsiella pneumoniae was -5.59%; in the assay on Candida albicans, 0.3%; with Cryptococcus neoformans, 4.31%.

As to `Cl.FC(F)(F)c1cccc(N2CCNCC2)c1` [N- (3-TRIFLUOROMETHYLPHENYL)PIPERAZINE HYDROCHLORIDE (TFMPP)], the Inhibition in the assay with Klebsiella pneumoniae was 6.51%; in the assay with Candida albicans, 4.36%; in the assay on Cryptococcus neoformans, -3.92%.

Turning to `N=C(NCc1ccc(Cl)cc1)SCCCc1c[nH]cn1` [CLOBENPROPIT], the Inhibition with Klebsiella pneumoniae was 6.85%; in the assay with Candida albicans, 2.99%; with Cryptococcus neoformans, -0.61%.

For `C[C@]12CC[C@H](O)CC1=CC[C@@H]1[C@@H]2CC[C@@]2(C)[C@H]1CC[C@]2(C)O` [METHANDRIOL], the results for the Inhibition in the assay with Klebsiella pneumoniae, in the assay with Candida albicans and in the assay on Cryptococcus neoformans were 9.75%, 4.69% and 2.63%, respectively.
